Source: ChEMBL document CHEMBL4513216, “Probing the Open Global Health Chemical Diversity Library for Multistage-Active Starting Points for Next-Generation Antimalarials” (ACS Infect Dis, 2020)
In all, about 69,000 compounds went through this assay and about 8,600 (12%) showed an effect of 50% or more. This excerpt belongs to a sample that is enriched for strong results.

What follows are compounds tested on Plasmodium berghei (assay: Screen against P. berghei liver stage (PbLuc), transformed with Luciferase, at 10uM). Settings: tested at 10 uM.
Type: functional, HepG2

| SMILES | INHIBITION |
| --- | --- |
| O=C(c1cnccn1)N1C[C@@H]2CCN(c3cnccn3)C[C@@H]2C1 | 35.8% |
| COCCC1(CNC(=O)Nc2ccc(-n3ccnn3)cc2)CCC1 | -12.2% |
| Cc1cc2n(n1)CC(CNCc1ccc(-n3cccn3)cc1)CN2 (stereo unspecified) | 6.35% |
| Cc1cc(C(=O)N2CCCN(Cc3cnn(C(C)C)c3)CC2)no1 | 39.3% |
| CNC(C(=O)OC)c1cc(F)ccc1F (stereo unspecified) | -0.219% |
| COc1cccc(CN2CC(O)CN(C(=O)C3CCC3)CC2=O)c1OC (stereo unspecified) | 49.5% |
| CCN(CCc1ccccc1)Cn1nc(C)c2c(C)onc2c1=O | 56.1% |
| Cc1oncc1C(=O)N1CCC2(CC1)CC(N1CCOCC1)C2 | -15.9% |
| O=C(N1CCCC1)N1Cc2nccn2CC(COc2cccnc2)C1 (stereo unspecified) | -21.1% |
| COC(=O)c1ccc(C2SC(C)=Nc3c2c(=O)[nH]n3C2CCCC2)cc1 (stereo unspecified) | 76.3% |
| CC(C)n1cnnc1CN(C)C(=O)c1ccc[nH]1 | -5.19% |
| CCOc1ccccc1CN1CCc2nc3ccsc3c(=O)n2CC1 | 49.6% |
| CN(C)c1ccc2c(c1)CN(C(=O)c1cnccn1)C2c1cnco1 (stereo unspecified) | 31.9% |
| CCC(=O)N1CCN(C(=O)CCn2cc(Cl)cn2)[C@H]2CS(=O)(=O)C[C@H]21 | 35.8% |
| NC(=O)COc1ccc(CNCc2ccc(F)cc2)cc1 | 9.52% |
| N[C@@H]1CC[C@H](C(=O)NCc2ccc3nonc3c2)C1 | 0% |
| CCOc1ccc(N2CCCN=C2NC(=O)c2ccc(OC)cc2)cc1 | -8.07% |
| CCc1n[nH]c(C2CN(C(=O)CCn3ccccc3=O)CCO2)n1 (stereo unspecified) | -22.9% |
| COCc1nc(C(=O)NS(=O)(=O)c2ccc(OC)c(C)c2)cs1 | 52.6% |
| CN1C(=O)COc2ccc(C(=O)Cn3cnc4ccccc4c3=O)cc21 | -35.1% |
| CC(C)c1nn(C)c(N(C)C)c1CNCc1ccnc(N(C)C)c1 | -10.8% |
| O=C(NC1CCS(=O)(=O)C1)N1CCN(c2cnccn2)CC1 (stereo unspecified) | 33% |
| CCOc1cc(CNC(=O)c2cnn(CC)c2C(F)(F)F)ccn1 | 70.4% |
| COc1ccc(CC(=O)N2C[C@H]3CN(Cc4ccccn4)C[C@H]3C2)cc1 | 18.6% |
| Cc1ccnc(SCC(=O)Nc2csc3nc(=O)c(C)nn23)n1 | 72.8% |
| CN(C)Cc1cncc2c1CCN(Cc1ccoc1)C2 | 24.9% |

| SMILES | INHIBITION |
| --- | --- |
| CCCn1ncc(C2CC(=O)NCc3nc4cc(C)ccn4c32)c1C (stereo unspecified) | 71.5% |
| Cc1ccc(CN2CC[C@@H](O)[C@@H]2Cc2cnn(C)c2)o1 | 22.9% |
| CNC(=O)c1ccc(C2CN(C(=O)c3coc(C)n3)CCO2)nc1 (stereo unspecified) | -24.1% |
| O=C(O)C1(Cc2cccc(-c3ccc(F)c(F)c3)c2)CCOCC1 | 58.6% |
| Cc1cnccc1CN1CC[C@@](C)(O)[C@H](Oc2ccccc2)C1 | 39.2% |
| CN(CCc1cn[nH]c1)C(=O)CCc1ccc(Cl)cc1 | 49% |
| CC(C)(C)c1ccn(C2(C(=O)O)CCN(c3ncccc3C#N)CC2)n1 | 7.24% |
| O=C(O)c1ccccc1CN1CCCC(Cc2ccn[nH]2)C1 (stereo unspecified) | 7.721% |
| CC(C)c1nnc2n1CCN(C(=O)c1cn(-c3ccccc3)nn1)C2 | 21.1% |
| CNc1ncc(CN(C)Cc2cc(O)c3cccc(Cl)c3n2)cn1 | 60.4% |
| Cc1cnn(C2CN(CC(=O)NCCCc3ccccc3)C2)c1 | 56.6% |
| CC(=O)c1cccc(NC(=O)COc2c(C)n(C)ccc2=O)c1 | -19% |
| CC(C)c1nc2n(n1)CC(NCc1nnc(C3CC3)o1)CC2 (stereo unspecified) | -2.53% |
| CCOCCNc1nc(-c2ccncc2)nc2c1CCNCC2 | -86.4% |
| CCc1nc(C2CCCN2C(=O)c2csc(NC(C)=O)n2)no1 (stereo unspecified) | -17% |
| CCN(CCC1CCN(C(=O)NCc2nncn2CC)CC1)CC1CC1 | -38.2% |
| COCC(=O)N1CCCCC1c1nc(N(C)C)ncc1-c1cc(C)no1 (stereo unspecified) | 17.435% |
| CCc1nnc(Nc2cccc(C3CCCN(CC(C)(C)C)C3)n2)s1 (stereo unspecified) | -34.6% |
| O=C(NCCN1CCOCC1)c1nc2ccccc2c(=O)[nH]1 | 45.7% |
| COCCCNc1ncc(-c2cccc(F)c2)c(-c2nccn2C)n1 | 13.7% |
| O=C(CCCN1CCCCC1)NC(C(=O)O)c1cccc(F)c1 (stereo unspecified) | -20% |
| CCC(C)NC(=O)c1nn(C)c(NC(=O)c2ccccc2OC)c1F (stereo unspecified) | 19.3% |
| CCCn1ncc(C(=O)N2CCN(C3CCCC3)CC2)c1C | -39.2% |
| COc1cccc(S(=O)(=O)NC(=O)CCC2CCCO2)c1 (stereo unspecified) | -9.76% |
| Cc1nc(C)n(CC2CCCN2CCc2cccs2)n1 (stereo unspecified) | 52% |
